For 17 compounds, outcome and Potency results are on record in PubChem BioAssay (NCATS).

Results filed as inconclusive are left out. Some structures have more than one record in an assay (separate samples or runs), and their calls can disagree. Calls of active or inactive are those of the source. The call rests on the fitted dose curve; in most records, active means well fitted inhibition curve with a large enough effect; inconclusive means small, poorly fitted or top-dose-only effect; inactive means flat fitted curve, though single readings scatter.

Assay in all cases: qHTS profiling for inhibitors of Plasmodium falciparum proliferation (AID 504749); further: nearly all actives have a fitted effect of over 60% in size
Holding throughout (details): P. falciparum in erythrocytes, SYBR Green DNA, 72 h; series mostly up to 28.7 µM

Test [1] deals with CP262. The gist of the method:
(§1)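 SYBR Green fluorescence (ex 485 nm, em 535 nm) reports parasite DNA after 72 h compound exposure of infected red cells at 0.3% parasitemia, 2.5% hematocrit; signal normalized to 0.29 uM artemisinin and vehicle wells.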

Test [2] concerns CP265. The gist of the method:
as §1

In test [3] the test system is CP266. The gist of the method: as §1
The test system of test [4] is CP268. The essentials: as §1
The subject of test [5] is CP269. The gist of the method:
as §1

Test [6] has as its system CP286. The essentials: as §1
For test [7], the system named is CP291. The gist of the method:
as §1

Test [8] deals with CP297. The gist of the method: as §1
Test [9] relates to CP305. The gist of the method: as §1
In test [10] the test system is CP315. The gist of the method:
as §1

For test [11], the system named is CP325. The gist of the method: as §1
For test [12], the system named is CP329. The essentials:
as §1

Test [13] relates to CP335. The gist of the method:
as §1

Test [14] has as its system DFO2036. The essentials: as §1
In test [15] the test system is DIV14. The essentials: as §1
The subject of test [16] is DIV17. The gist of the method: as §1
Test [17] deals with DIV30. The essentials: as §1
In test [18] the test system is Dd2. The essentials:
as §1

Test [19] deals with ECU. The gist of the method: as §1
The test system of test [20] is FAB9. The gist of the method: as §1
Potency means the concentration at half of the fitted maximal effect.

Take `NC(N)=Nc1nc(CSCC/C(N)=N/S(N)(=O)=O)cs1`: the call in test [1], in test [3], in test [4], in test [5], in [6] and in [7] was inactive. The result in test [10], in test [11], in test [12], in test [14], in [17] and in [20] was inactive. The Potency result in test [2], in [8], in [9], in test [13], in [15] and in test [16] was “inactive” throughout. In addition, the Potency entry in test [18] and in test [19] was “inactive” each time.
As for `CCCCC1C(=O)N(c2ccccc2)N(c2ccccc2)C1=O`, the Potency result in test [18] was “inactive”. Further, the Potency in test [19] was 8.91 µM (active) and inactive. Further, in [20], the call was inactive.
`CC(=O)N[C@@H](CS)C(=O)O`: the result in test [1], in [3], in [4], in test [5], in test [6] and in test [7] was inactive. Moreover, the call in test [10], in test [11], in test [12], in test [14], in [17] and in test [20] was inactive. In addition, the Potency entry in test [2], in test [8], in test [9], in test [13], in [15] and in [16] was “inactive” in each case. Further, the Potency result in [18] and in test [19] was “inactive” each time.
Turning to `COCCCCC(=NOCCN)c1ccc(C(F)(F)F)cc1`, the call in test [10] was inactive. Besides, the Potency in test [15] and in [16] was 6.75 µM (active) throughout.
As to `COc1ccc(Cc2nccc3cc(OC)c(OC)cc23)cc1OC`, the outcome in test [1], in test [3], in test [4], in test [5], in test [6] and in [7] was inactive. Also, the outcome in [10], in test [11], in test [12], in test [14], in [17] and in [20] was inactive. Further, the Potency entry in [2], in [8], in [9], in [13], in [15] and in [16] was “inactive” each time. Also, the Potency result in test [18] and in test [19] was “inactive” each time.
Take `O=C1NCC2(CCN(CCc3ccccc3)CC2)O1`: the compound was called inactive in test [1], in test [3], in test [4], in test [5], in test [6] and in test [7]. In addition, the compound was classed as inactive in test [10], in test [11], in test [12], in test [14], in test [17] and in test [20]. Moreover, the Potency entry in test [2], in test [8], in [9], in test [13], in test [15] and in test [16] was “inactive” each time. The Potency entry in [18] and in [19] was “inactive” in each case.
Take `CC(=O)O[C@]1(C(C)=O)CC[C@H]2[C@@H]3C=C(Cl)C4=CC(=O)[C@@H]5C[C@@H]5[C@]4(C)[C@H]3CC[C@@]21C`: the Potency result in test [2], in test [18] and in test [19] was “inactive” in each case. The outcome in test [10], in test [12], in [14] and in test [20] was inactive.
In the case of `O=C(O)Cc1cccc2ccccc12`, the compound was called inactive in [1], in [3], in [4], in test [5], in [6] and in test [7]. Moreover, the compound was called inactive in test [10], in test [11], in [12], in test [14], in test [17] and in test [20]. In addition, the Potency result in test [2], in test [8], in [9], in [15], in [16] and in test [18] was “inactive” throughout. Also, the Potency entry in [19] was “inactive”.
On to `O=C1Nc2ccc(Cl)cc2C(C#CC2CC2)(C(F)(F)F)O1` (stereo unspecified), for which the compound was classed as inactive in [1], in [4], in test [5], in [6], in test [7] and in test [10]. Further, the compound was called inactive in test [11], in [12], in [14], in [17] and in [20]. The Potency entry in test [2], in test [9], in test [18] and in [19] was “inactive” in each case.
Turning to `NCCS`, the outcome in test [1], in test [3], in test [4], in test [5], in test [6] and in test [7] was inactive. The call in [10], in test [11], in test [12], in test [14], in test [17] and in test [20] was inactive. Also, the Potency result in test [2], in [8], in [9], in test [13], in test [15] and in test [16] was “inactive” each time. Moreover, the Potency result in test [18] and in [19] was “inactive” in each case.
With `CCOC(=O)O[C@]1(C(=O)OCCl)CC[C@@H]2[C@H]3CCC4=CC(=O)C=C[C@]4(C)[C@@H]3[C@@H](O)C[C@@]21C`, the call in [1], in test [4], in test [5], in [6], in test [7] and in [10] was inactive. Further, the compound was classed as inactive in test [11], in [12], in [14] and in test [20]. For the same compound, the Potency result in test [2], in [13], in [15], in test [16], in test [18] and in test [19] was “inactive” throughout. Also, in test [8], the Potency is 16.9 µM (active).
Take `CCCNC(=O)NS(=O)(=O)c1ccc(Cl)cc1`: the outcome in test [1], in test [3], in [4], in test [5], in [6] and in test [7] was inactive. In addition, the compound was classed as inactive in test [10], in [11], in [12], in [14], in test [17] and in [20]. In addition, the Potency entry in test [2], in test [8], in [9], in test [13], in test [15] and in test [16] was “inactive” throughout. Further, the Potency result in test [18] and in test [19] was “inactive” in each case.
As for `O=C1NC(=O)C(c2ccccc2)(c2ccccc2)N1`, the result in test [1], in test [3], in [4], in test [5], in [6] and in [7] was inactive. Besides, the result in test [11], in test [12], in test [14], in [17] and in test [20] was inactive. The Potency result in test [2], in test [8], in test [9], in test [13], in test [15] and in test [16] was “inactive” each time. Also, the Potency result in test [18] and in test [19] was “inactive” throughout.
Regarding `C[C@@H](O)[C@H]1C(=O)N2C(C(=O)O)=C(S[C@@H]3CN[C@H](C(=O)N(C)C)C3)[C@H](C)[C@H]12`, the compound was classed as inactive in test [1], in test [3], in [4], in test [5], in [6] and in [7]. The result in test [10], in [11], in test [12], in [14], in test [17] and in [20] was inactive. In addition, the Potency result in [2], in [8], in test [9], in [13], in test [15] and in test [16] was “inactive” each time. The Potency result in test [18] and in [19] was “inactive” throughout.
Turning to `CCN(CC)CCNC(=O)c1ccc(N)cc1`, the compound was called inactive in [1], in test [3], in [4], in [5], in test [6] and in test [7]. Further, the compound was classed as inactive in test [10], in test [11], in test [12], in test [14], in test [17] and in test [20]. Moreover, the Potency result in test [2], in test [8], in [9], in [13], in test [15] and in test [16] was “inactive” in each case. Also, the Potency result in test [18] and in [19] was “inactive” each time.
For the compound `O=c1[nH]cnc2c1ncn2[C@H]1CC[C@@H](CO)O1`, the result in test [1], in test [3], in test [4], in [5], in test [6] and in test [7] was inactive. In addition, the outcome in test [10], in [11], in test [12], in [14], in [17] and in test [20] was inactive. Besides, the Potency entry in test [8], in test [9], in test [13], in test [15], in test [18] and in test [19] was “inactive” throughout.
For `C[N+](C)(C)CCCCCC[N+](C)(C)C`, the result in test [1], in [3], in test [4], in [5], in test [6] and in [7] was inactive. In addition, the outcome in [10], in [11], in [12], in [14], in [17] and in test [20] was inactive. Moreover, the Potency result in test [2], in test [8], in test [9], in [13], in [15] and in [16] was “inactive” throughout. The Potency entry in test [18] and in [19] was “inactive” in each case.
